Many of the other results were omitted from the sample, so hits are more common in it than they were.
Tb hexokinase: blocks Trypanosoma brucei hexokinase 1 activity. recombinant TbHK1, G6PDH-coupled NADH A340. inhibition, % at 10 µM. actives 0.11% (n = 220,000). AID 1430;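 active = inhibition of 50% or more in the single-dose primary screen; inactive = inhibition below 50%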
Insulin prom up: MIN6 insulin promoter up-regulation. MIN6 insulin promoter-GFP reporter, high-content imaging; active compounds read high. z-score at 5 µM. actives 0.3% (n = 190,000). AID 1625;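 active = z-score above 3 at 5 µM with at least 500 cells counted in the well; inconclusive = wells under 500 cells, flagged as cytotoxic or low count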
INS promoter inh: TRM-6 insulin promoter activity inhibition. TRM-6 cells (human fetal islet line), insulin promoter-eGFP reporter, imaging; reporter expression induced with tamoxifen. actives 0.9% (n = 130,000). inhibition, % at 2 µM. AID 1273;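 active = inhibition above the mean plus 3 SD, with well images judged a real hit on visual review, cut at about 60% in these data, passing the limit was not always enough; inconclusive = inhibition over the cutoff but images rejected on review; inactive = inhibition not above the cutoff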
ROMK primary: human ROMK K+ channel modulation, primary screen; P48048; Tet-inducible ROMK, thallium flux fluorescence; actives lie on both sides; B-score at 10 µM; actives 2% (n = 130,000); AID 1918;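 active = signal ratio slope over the read window, or its plate-corrected B-score, at least 3 SD from the plate mean, either direction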;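 note: B-score of the F/F0 ratio slope over 7 to 12 s after thallium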
Target sequence (P48048 whole entry, looked up): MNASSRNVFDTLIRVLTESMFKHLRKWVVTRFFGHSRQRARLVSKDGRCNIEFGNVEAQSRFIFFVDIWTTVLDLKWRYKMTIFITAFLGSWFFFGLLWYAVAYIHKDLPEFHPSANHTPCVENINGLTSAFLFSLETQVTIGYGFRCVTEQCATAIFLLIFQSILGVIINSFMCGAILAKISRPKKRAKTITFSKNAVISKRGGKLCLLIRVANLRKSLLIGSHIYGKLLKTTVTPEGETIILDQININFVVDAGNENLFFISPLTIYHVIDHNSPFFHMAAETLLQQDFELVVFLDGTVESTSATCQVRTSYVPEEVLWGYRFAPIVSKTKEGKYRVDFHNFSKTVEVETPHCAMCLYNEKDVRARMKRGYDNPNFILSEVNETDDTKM
HSV augment: increases HSV replication in cells. maximum fold increase. HSV replication augmentation in cells, fold increase. actives 0.005% (n = 220,000); in the data active = maximum fold increase above about 1.5; inconclusive = no clear call, values can overlap the other calls; tested in PC3 cells
* hit, by the source's call.

`CCC1(CC)NC(=O)NC1=O` gave Tb hexokinase -1.0, Insulin prom up -0.4, INS promoter inh 90.9* and HSV augment inactive.
`NC(=O)[C@@H]1CCCCNc2c(I)cc([N+](=O)[O-])cc2C(=O)N[C@@H](CCC(=O)O)C(=O)N[C@@H](CO)C(=O)N1` gave Tb hexokinase -3.9, Insulin prom up 0.1, INS promoter inh 60.0*, ROMK primary -0.179 and HSV augment inactive.
For CCCCn1c(CN(C)Cc2ccccc2)nc2c1c(=O)n(C)c(=O)n2C the results were Tb hexokinase -3.0, Insulin prom up -2.97, INS promoter inh 71.4*, ROMK primary -1.96 and HSV augment inactive.
NC(=O)[C@@H]1CCNc2c(I)cc([N+](=O)[O-])cc2C(=O)N[C@@H](CCC(=O)O)C(=O)N[C@@H](CO)C(=O)N1 was read as Tb hexokinase -0.4, Insulin prom up 1.12, INS promoter inh -5.0, ROMK primary 0.0319 and HSV augment inactive.
For Cc1ccc(C2=NC3(CCCCC3)NC2=S)cc1 the results were Tb hexokinase -7.6, Insulin prom up -0.3, INS promoter inh 62.5*, ROMK primary 1.02 and HSV augment inactive.
`CCOC(=O)CC1C(=O)NCCN1S(=O)(=O)c1ccc(Cl)cc1Cl` (stereo not given) gave Tb hexokinase -3.6, Insulin prom up 3.29*, INS promoter inh 30.0 and HSV augment inactive.
Screening N#C/C(=C\C1CC2C=CC1C2)c1nc2ccccc2[nH]1 (stereo not given) returned Tb hexokinase -5.8, Insulin prom up 0.58, INS promoter inh 78.6* and HSV augment inactive.
Screening O=C(Nc1ccccc1)N(C1=NCCCCS1)c1cccc2ccccc12 returned Tb hexokinase 3.8, Insulin prom up -0.63, INS promoter inh 46.0 and HSV augment inactive.
O=C(/C=C/c1ccc2c(c1)OCO2)Nc1ccc(Cl)cn1 was read as Tb hexokinase -7.8, Insulin prom up -0.86, INS promoter inh 72.7*, ROMK primary 0.682 and HSV augment inactive.
`COc1ccc(C(C)=O)cc1CSc1nc2cc(Cl)ccc2o1` gave Tb hexokinase -5.7, Insulin prom up -0.24, INS promoter inh 74.1*, ROMK primary 0.0228 and HSV augment inactive.
`c1ccc(-c2nc(-c3cccs3)[nH]c2-c2ccccc2)cc1` gave Tb hexokinase 4.0, Insulin prom up -0.54, INS promoter inh 50.0 and HSV augment inactive.
FC(F)(F)c1cccc(Cc2noc(CN3CCCC(OCc4ccccn4)C3)n2)c1 (stereo not given) was read as Tb hexokinase -2.7, Insulin prom up 0.12, ROMK primary -0.622 and HSV augment inactive.
CN(C)S(=O)(=O)c1cccc(NC(=O)COC(=O)c2cc(=O)c3ccccc3o2)c1 was read as Tb hexokinase -2.4, Insulin prom up 0.08 and HSV augment inactive.
For Cc1c(Cc2ccccc2)c(=O)n2c([nH]c3ccccc32)c1C#N the results were Tb hexokinase -5.9, Insulin prom up -0.41 and HSV augment inactive.
`O=C(O)C1C2CCC(O2)C1C(=O)NCc1ccc(Cl)cc1` (stereo not given) gave Tb hexokinase 5.3, Insulin prom up 0.51, INS promoter inh 61.5*, ROMK primary -0.139 and HSV augment inactive.
`COc1ccc(CN(C(=O)c2ccco2)c2ccc(C)c(C)c2)cc1` gave Tb hexokinase 0.7, INS promoter inh -25.9, ROMK primary 1.36 and HSV augment inactive.
O=C(c1ccc(Br)s1)N1CCCC1 was read as Tb hexokinase -3.8, Insulin prom up -0.39, INS promoter inh 70.0*, ROMK primary 0.0169 and HSV augment inactive.
For COc1ccccc1NC(=O)NC1(C(=O)N2CCC(O)CC2)CCCCC1 the results were Tb hexokinase -2.2, Insulin prom up -0.32, INS promoter inh -18.4, ROMK primary -4.96* and HSV augment inactive.
Screening CN1CCN(S(=O)(=O)c2ccc3c(c2)OCCO3)CC1 returned Tb hexokinase 1.4, Insulin prom up 0.14, INS promoter inh -25.0, ROMK primary 2.11 and HSV augment inactive.
Screening O=C(Nc1cccc(Cl)c1)/C(=C\c1cccnc1)NC(=O)c1ccco1 returned Tb hexokinase -3.6, Insulin prom up 0.02, INS promoter inh 66.7*, ROMK primary 0.536 and HSV augment inactive.
`COc1ccc(OC)c(S(=O)(=O)N2CCCCC2C(=O)N2CCN(c3ccccn3)CC2)c1` (stereo not given) gave Tb hexokinase -4.1, Insulin prom up 0.2, INS promoter inh 0.0, ROMK primary -0.829 and HSV augment inactive.
CN(C)c1nc(Cl)nc(NCCOc2ccccc2)n1 was read as Tb hexokinase -3.9, Insulin prom up 0.41, INS promoter inh 65.5*, ROMK primary 0.796 and HSV augment inactive.
For Clc1ccc(C2=NNC(=NCc3ccccc3)SC2)cc1 the results were Tb hexokinase -6.3, Insulin prom up -0.07, ROMK primary -0.224 and HSV augment inactive.
`CCOC(=O)c1c(C)n(C)c2ccc(O)c(CN(CC)CC)c12` gave Tb hexokinase -1.7, INS promoter inh 12.5, ROMK primary 0.726 and HSV augment inactive.
For COc1ccc(CCn2c(NN=C(C)C)nc3c2c(=O)[nH]c(=O)n3C)cc1 the results were Tb hexokinase -11.4, Insulin prom up -0.14 and HSV augment inactive.
Screening CCc1nnc(NC(=O)CSc2nnc(COc3cccc(C)c3)o2)s1 returned Tb hexokinase 7.0, Insulin prom up 1.15, INS promoter inh 75.0* and HSV augment inactive.
Screening N=c1n(CCN2CCOCC2)c2ccccc2n1CC(=O)c1ccc(Cl)c(Cl)c1 returned Tb hexokinase 1.6, Insulin prom up 0.43, ROMK primary -4.86* and HSV augment inactive.
COc1ccc(OC)c(S(=O)(=O)N2CCN(c3ccccn3)CC2)c1 was read as Tb hexokinase -2.6, Insulin prom up 0.63, INS promoter inh 74.3* and HSV augment inactive.
Screening CC(=O)Nc1ccc2c(c1)nc1n2CCSC1 returned Tb hexokinase -4.1, INS promoter inh -8.3, ROMK primary 0.15 and HSV augment inactive.
COC(=O)/C=C1\S/C(=N/NC(=O)c2ccccc2)NC1=O was read as Tb hexokinase -50.9, INS promoter inh -9.1, ROMK primary 0.45 and HSV augment inactive.
`CCOc1ccccc1C1CC(=O)NC2=C1C(=O)CCC2` (stereo not given) gave Tb hexokinase 7.4, Insulin prom up 0.47, ROMK primary 4.71* and HSV augment inactive.
CC(C)SC1=NC(C)(C)C=C(/C=C/c2ccc(Cl)cc2Cl)N1 was read as Tb hexokinase -10.1, Insulin prom up 3.58*, INS promoter inh -61.3, ROMK primary -0.586 and HSV augment inactive.
`CCCCC(CC)C(=O)N1CCN(C(=O)c2ccco2)CC1` (stereo not given) gave Tb hexokinase 7.1, Insulin prom up 0.28, INS promoter inh 21.4, ROMK primary 0.0138 and HSV augment inactive.
`CN(C)/C=C/C(=O)c1cc(N2CCOCC2)ccc1[N+](=O)[O-]` gave Tb hexokinase -7.9, Insulin prom up 0.9, ROMK primary 0.0916 and HSV augment inactive.
C=CCc1c(O)c(CC)cc2c(C)cc(=O)oc12 was read as Tb hexokinase -21.1, ROMK primary 0.375 and HSV augment inactive.

Source: PubChem
